Assay outcomes: PubChem, National Center for Advancing Translational Sciences (NCATS)
An excerpt weighted towards active compounds, which were near 6.1% of everything screened.
DRD3 antagonist: qHTS of D3 Dopamine Receptor Antagonist: qHTS; D3R cells, DiscoveRx beta-arrestin luminescence, antagonist mode; active compounds read low; max response, negative = inhibition, %; 360,000 compounds, 2.5% hits; AID 652054, 2013; in the data active means max response below about -50%; inconclusive means no clear call, values can overlap the other calls
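Cells plated overnight at 1500 cells/well, then exposed to library compounds with dopamine controls for 90 minutes at 37 degrees C. DiscoveRx reagent added for 30–60 minutes at room temperature; luminescence read, quantitative HTS format.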
D1 antagonist: Antagonist of Human D 1 Dopamine Receptor: qHTS; HEK293 TREx D1 cells, calcium flux, dopamine EC80; active compounds read low; activity change, negative = inhibition, % at 10 µM; 360,000 compounds, 3.2% hits; AID 504652, 2011; in the data active means activity change below about -30%
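Allosteric or orthosteric antagonism assessed as attenuation of the calcium response to EC80 dopamine, added 180 s after compound, in induced HEK293 Trex D1 cells loaded with no-wash calcium dye.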
DRD3 agonist: qHTS of D3 Dopamine Receptor Agonist: qHTS. max activation, %. D(3) dopamine receptor (Homo sapiens), P35462. 410,000 compounds, 0.58% hits. D3R DiscoveRx beta-arrestin cells, luminescence, 90 min; in the data active means max activation above about 30%
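Cells at 1500/well, incubated overnight, then treated with pinned compounds (dopamine as control) for 90 min at 37 degrees C. DiscoveRx reagent added for 30 - 60 minutes at room temperature; luminescence read.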
D1 agonist: Allosteric Agonists of the Human D1 Dopamine Receptor: qHTS; D(1A) dopamine receptor (Homo sapiens), P21728; HEK293 T-REx D1 cells, calcium flux, agonist mode; activation, % at 2 µM; 360,000 compounds, 1% hits; AID 504660, 2011; in the data active means activation above about 30%
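Agonism was scored from calcium flux recorded over 180 s (1 read/s) after pintool compound addition, following a 10-cycle baseline. Cells were inducible force-coupled HEK293 TREx D1, plated overnight at 30 C and loaded with no-wash calcium dye.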
D1 potentiator: Potentiators of Human D1 Dopamine Receptor: qHTS | 360,000 compounds, 0.036% hits | AID 504651, 2011 | potentiation, % at 10 µM | HEK293 TREx D1 cells, calcium flux, dopamine EC20 potentiation; in the data active means potentiation above about 30%
ERG-DNA inh: qHTS for Small Molecule Inhibitors of the ERG Ets/DNA interaction | Transcriptional regulator ERG (Homo sapiens), P11308 | Potency, µM (top dose mostly 76.9 µM), hits mostly inhibitors | AID 624246, 2012 | fluorescence polarization, His-ERG Ets domain / labelled DNA | 370,000 compounds, 0.028% hits; active means well fitted inhibition curve with a large enough effect in the polarisation, with a control signal flat; inconclusive means small, poorly fitted or top-dose-only effect, or effect the other way, or a change in a side signal; inactive means no such curve, though single readings can be large or run the other way; the % refers to the polarisation;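 further: polarization taken with two DNA probes labelled with fluorescein and Texas red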
Target sequence (P11308 whole entry, looked up, the tested form may be a part): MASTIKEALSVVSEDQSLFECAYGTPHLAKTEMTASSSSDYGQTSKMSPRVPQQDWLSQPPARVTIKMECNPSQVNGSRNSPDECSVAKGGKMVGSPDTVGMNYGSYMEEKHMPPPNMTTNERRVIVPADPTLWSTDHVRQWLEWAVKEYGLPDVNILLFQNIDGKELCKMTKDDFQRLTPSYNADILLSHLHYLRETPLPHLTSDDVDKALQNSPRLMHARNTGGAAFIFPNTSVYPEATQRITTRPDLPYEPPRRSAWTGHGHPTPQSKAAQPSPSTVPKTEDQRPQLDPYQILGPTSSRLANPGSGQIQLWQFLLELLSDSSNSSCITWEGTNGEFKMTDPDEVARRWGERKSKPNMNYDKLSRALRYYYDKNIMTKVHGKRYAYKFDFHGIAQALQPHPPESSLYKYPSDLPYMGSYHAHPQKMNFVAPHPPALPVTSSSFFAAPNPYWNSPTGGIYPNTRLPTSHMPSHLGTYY
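His-tagged ERG Ets domain (1 uM in the protein solution; 300mM KCl, 50mM Tris-HCl, 1mM EDTA, 1mM DTT, pH 7.5) received compound, then a probe mix of 5 nM fluorescein-DNA and 100nM Texas-615-DNA. Fluorescence polarization was read for both dyes.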
Each line names hits and unclear results; the compound was inactive in the other large screens; ! = a repeat was not active.

COc1ccc(COC(=O)c2c(C)nn(-c3ccccc3)c2Cl)cc1	D1 antagonist -37
Cc1ccccc1Cc1ccc(Cl)nn1	D1 antagonist -44
Fc1cccc(CCN2CCNC[C@H]2Cc2cccc3ccccc23)c1	D1 agonist 40.4
CC1(C)CC(C(N)=S)CCO1 (stereo not given)	D1 antagonist -37
COc1ccc(C(=O)NC(C(=O)NCc2ccccc2OC)C(C)C)cc1 (stereo not given)	none
CCN(Cc1ccc(OC)c(F)c1)C(=O)/C=C/c1ccc(S(=O)(=O)N2CCOCC2)cc1	D1 antagonist -41.1
COc1ccc(NC(=O)CSc2n[nH]c(-c3ccccn3)n2)cc1	D1 antagonist -65
Cn1c(SCC(=O)NCC2CCCO2)nnc1-c1ccco1 (stereo not given)	none
CCn1nc(C)c(CNC(=O)CCc2nnc(Cc3c[nH]c4ccccc34)o2)c1C	D1 antagonist -48.6
Cc1ccc(NC(=O)C2C3CCC(O3)C2C(=O)O)c(Br)c1 (stereo not given)	none
CSCC[C@H](N)C(=O)N1CCC(C(=O)N[C@@H](C)C(=O)NCc2ccc(F)cc2)CC1	DRD3 agonist 31.3
CC(=O)N1CCc2c(sc3c2c(=O)n(CCc2ccccc2)c(=O)n3Cc2cccc(C)c2)C1	none (no result: DRD3 antagonist)
COc1ccc(NC(=O)C(Cc2cc(C)cc(C)c2)C(C)C(=O)O)cc1 (stereo not given)	none
O=C(/C=C/c1ccc2c(c1)OCO2)NCCSCc1ccc(Cl)cc1	none
CC(C)NC(=O)Nc1ccc2c(c1)N(C)C(=O)c1ccccc1S2	none (no result: DRD3 antagonist)
CC(NC(=O)c1cccs1)c1nnc(SCc2ccc(Cl)cc2Cl)n1C (stereo not given)	none
O=C(Nc1cccc2ccccc12)/C(=C\c1cccc([N+](=O)[O-])c1)NC(=O)c1cccs1	none
CCCCOc1ccc(S(=O)(=O)Nc2cccnc2)cc1	D1 antagonist -37 (no result: ERG-DNA inh)
COC(=O)NNC(=O)c1ccccc1OC	none
CC(=O)NCCNC(=O)C1(C)Cc2c(-c3ccc(C(N)=O)cc3)ccnc2O1 (stereo not given)	none (no result: D1 antagonist, D1 agonist, D1 potentiator, ERG-DNA inh)
C#C[C@]1(O)CC[C@H]2[C@@H]3CCc4cc(OC5CCCC5)ccc4[C@H]3CC[C@@]21C	none
CCOc1ccccc1CC1C(=O)Nc2ccc(Br)cc21 (stereo not given)	none (no result: DRD3 antagonist)
O=C(COC(=O)c1ccccc1NS(=O)(=O)c1cccs1)NCC12CC3CC(CC(C3)C1)C2	none
CCc1nnc(NC(=O)CN2CCN(Cc3cccc(F)c3)CC2)s1	none
COc1cccc(CN(C)C(=O)C23CC4CC(CC(C4)C2)C3)c1	D1 antagonist -34
O=C(c1cccc(N2CCCC2=O)c1)N1CCN(c2cccc(Cl)c2)CC1	D1 antagonist -57
Cn1c(CCN2CCCC2)nc2cc(NS(=O)(=O)c3ccc(F)cc3)ccc21	none (no result: D1 antagonist, D1 agonist, D1 potentiator, ERG-DNA inh)
COc1ccc(OC)c(NC(=O)c2nnn(Cc3ccccc3C)c2N)c1	D1 antagonist -52
CCCSC1=C(C#N)C(c2ccc(O)c(OC)c2)CC(=O)N1 (stereo not given)	D1 antagonist -53 (no result: D1 potentiator)
NC(=O)C1=C[C@@H](c2ccc(Br)cc2)C[C@@H](OCCCCO)O1	DRD3 antagonist inconclusive
CC1=NN(C(=O)c2ccc(Cl)cc2)C(O)(c2ccccc2)C1 (stereo not given)	none
CCN(CC)S(=O)(=O)c1cccc(NC(=O)COC(=O)c2cccs2)c1	none
CN(C)CCC(=O)N1c2ccccc2Sc2ccc(Cl)cc21	none
CCN1C(=O)[C@@H]2[C@H](C1=O)[C@@H]1C(=O)Nc3ccccc3C(=O)N1[C@@H]2c1ccc(OC)cc1	DRD3 agonist 35
CCC(C)NC(=O)C1CCN(C(=O)c2cc3sccc3n2Cc2ccc(Cl)cc2)CC1 (stereo not given)	D1 antagonist -40 (no result: DRD3 antagonist)
O=C(Nc1ccc(C(=O)O)cc1)Nc1cccc([N+](=O)[O-])c1	none
Cc1ccc2nc(SCC(=O)NCc3ccc(F)cc3)[nH]c2c1	D1 antagonist -45, D1 agonist 51
O=C(O)c1cc(-n2nnnc2SCc2ccccc2F)ccc1Cl	none
CCOC(=O)c1c(-c2ccccc2)csc1NC(=O)c1nc(SCC)ncc1Cl	none (no result: DRD3 antagonist)
CCSC1=N/C(=C\c2ccccc2)C(=O)N1c1ccc(OC)cc1	none
Cc1ccccc1NC(=O)c1c(NC(=O)c2ccccc2)sc2c1CCC2	none (no result: DRD3 antagonist)
COC(=O)c1cccc(N(CC(=O)NC2CCCC2)C(=O)CCC(=O)Nc2cc(C)on2)c1	none
O=C(N/N=C/c1c[nH]c2ccccc12)c1ccn[nH]1	none
O=C(/C=C/NNC(=O)c1ccc(Br)cc1)c1ccccc1	none
Cc1nc(SCc2ccccc2)[nH]c(=O)c1CC(=O)OCC(C)C	none
COc1ccc(-n2cc(-c3ccccc3)c3c(N4CCN(CCO)CC4)ncnc32)cc1	D1 antagonist -36
CC(C)Oc1cccc(C(=O)Nc2ccc(N3CCN(C)CC3)cc2)c1	D1 antagonist -56.9
Cc1ccc(NC(=S)N/N=C2/CCCCc3ccccc32)cc1	DRD3 antagonist -52
CC(=O)Nc1ccc2c(c1)Cc1c(F)cccc1-2	none (no result: D1 antagonist, D1 agonist, D1 potentiator)
COCCC(=O)N1CCC(Oc2ccc(C(=O)N(C)CCCC3CCCC3)cc2)CC1	DRD3 antagonist inconclusive, D1 antagonist -32.6
COc1ccc(Cn2c(C3CCCCC3)nc3c(c(=O)c4ccccc4n3C)c2=O)cc1	D1 agonist 42.0
Cc1cccc(NC(=O)c2nc(S(C)(=O)=O)ncc2Cl)c1	none (no result: DRD3 antagonist)
COCCCNC(=O)c1ccccc1N(Cc1ccccc1)S(=O)(=O)c1ccccc1	none
C#CCNC(=O)C1=C[C@H](c2ccc(C(F)(F)F)cc2)[C@@H](CCCO)[C@H](OCC)O1	DRD3 agonist 33.7
CCN(CC)c1ccc(/C=C(/C#N)c2nc3ccc(C)cc3[nH]2)c(OC(C)C)c1	DRD3 antagonist inconclusive, D1 agonist 100, ERG-DNA inh inconclusive
COc1ccc(CN2CCC(C(=O)c3ccc(Cl)cc3)CC2)cc1	DRD3 antagonist -88
CCS(=O)(=O)NCCNc1ccc([N+](=O)[O-])cc1	none
CCOc1ccccc1NC(=O)c1ccccc1N(C)S(C)(=O)=O	DRD3 antagonist inconclusive
COC(=O)[C@@H]1[C@@H](C)N(Cc2ccccc2)C(=O)N[C@H]1c1cccc(C(F)(F)F)c1	none
COc1ccc(C(=O)N(C)CCCC2CCCC2)cc1OC1CCN(C(C)=O)CC1	none
COc1ccc(NC(=O)COc2ccc(-c3nn(C)c(=O)c4ccccc34)cc2)cc1	D1 antagonist -39.8!
CC(Oc1ccc(Cl)cc1)C(=O)Nc1ccc(S(=O)(=O)N2CCOCC2)cc1 (stereo not given)	D1 agonist 47
